Experimental findings from PubChem BioAssay (EPA / NIEHS) are described below.

Assay [1] is described as follows: APR_HepG2_CellCycleArrest_1hr: Apredica 1-hour HepG2 Assay for Cell Cycle Arrest (AID 2282666). Conditions: high-content imaging, actives raise or lower the signal. The method in brief:
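Cell cycle arrest scored from nuclear DNA content (Hoechst 33342) using high-content imaging of fixed HepG2 cells after 1 h treatment across 0.39–200 uM, in duplicate. Gain or loss fitted relative to 0.5% DMSO.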

Assay [2] is described as follows: ACEA_ER_80hr: ACEA Biosciences xCELLigence Real-Time Cell Analysis on Estrogen Receptor Agonism for Proliferation (AID 2282667; active = hit-call score of the fitted dose curve at least 0.9, where 1 is the maximum). Particulars: T47D proliferation, impedance (xCELLigence), 80 h. The method in brief: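 T-47D cells monitored by electrical impedance (xCELLigence) with compound present throughout; 80 h timepoint, positive-direction fitting versus DMSO. Eight-point 1:4 dilutions from 100 uM final, duplicate plates.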

A short description of assay [3]: APR_HepG2_MicrotubuleCSK_1hr: Apredica 1-hour HepG2 Assay for Microtubule CSK Stabilty (AID 2282669). Conditions: HepG2 microtubule cytoskeleton imaging, actives raise or lower the signal. Summed up: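 Alpha-tubulin immunofluorescence, imaged by automated high-content microscopy with Hoechst nuclear segmentation, measured cytoskeletal change after 1 h dosing of HepG2 at 0.39–200 uM in 0.5% DMSO. Activity fitted in both directions relative to DMSO.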

Assay [4] can be described thus: APR_HepG2_p53Act_1hr: Apredica 1-hour HepG2 Assay for p53 Activation (AID 2282671). Particulars: high-content imaging, actives raise or lower the signal. Summed up: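 After 1 h exposure (0.39–200 uM, 0.5% DMSO final, duplicates), fixed HepG2 cells were labelled with anti-p53 antibody plus Hoechst nuclear stain. Fluorescence quantified by automated 20x imaging; changes fitted in both directions against DMSO.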

The nature of assay [5]: APR_HepG2_P-H2AX_1hr: Apredica 1-hour HepG2 Assay for H2AX Phosphorylation (AID 2282673). Particulars: high-content imaging, actives raise or lower the signal. The method in brief:
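Phospho-H2A.x immunofluorescence (1:200, FITC secondary) plus Hoechst nuclear stain, quantified by high-content imaging in HepG2 after 1 hr compound exposure. Ten concentrations, 0.39 to 200 uM, in duplicate with 0.5% DMSO; fit both directions against DMSO.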

Assay [6] can be described thus: APR_HepG2_MitoMass_1hr: Apredica 1-hour HepG2 Assay for Mitochondrial Mass (AID 2282674). Particulars: high-content imaging, actives raise or lower the signal. Summed up: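 Mitochondrial mass is taken from MitoTracker Red CMXRos (250 nM, 30 min, pre-fixation) fluorescence imaged at 20x in HepG2 cells. Exposure lasted 1 hr across ten concentrations, 0.39 to 200 uM, 0.5% DMSO; DMSO baseline, bidirectional fitting.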

Assay [7] is described as follows: APR_HepG2_CellCycleArrest_24hr: Apredica 24-hour HepG2 Assay for Cell Cycle Arrest (AID 2282905).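 Note: cell cycle arrest scored as ratio of 2N to 4N nuclear DNA content.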 Particulars: imaging, actives raise or lower the signal. Summed up: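 Compounds (0.39 to 200 uM, final DMSO 0.5% v/v) are applied to HepG2 cells for 24 hours; cells are then fixed, permeabilized and nuclei labeled with Hoechst 33342. Automated imaging measures DNA content, and activity is fitted in both directions against DMSO.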

The nature of assay [8]: APR_HepG2_StressKinase_1hr: Apredica 1-hour HepG2 Assay for Stress Kinase (AID 2282906). Particulars: HepG2 stress kinase (phospho-c-Jun) imaging, actives raise or lower the signal. The method in brief: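 High-content imaging of phospho-c-Jun immunostaining (with Hoechst nuclear identification) after a 1 h exposure of HepG2 cells to 10 concentrations from 0.39 to 200 uM, final DMSO 0.5%. Fitted bidirectionally against DMSO.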

A short description of assay [9]: APR_HepG2_NuclearSize_24hr: Apredica 24-hour HepG2 Assay for Nuclear Size (AID 2282907). Particulars: high-content imaging, actives raise or lower the signal. The method in brief:
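Nuclear size is measured by fluorescence high-content imaging of Hoechst-labelled HepG2 nuclei after 24 hr of treatment (0.39–200 uM, 0.5% DMSO). Cells are fixed in 3.7% formaldehyde before staining, and DMSO serves as the baseline for bidirectional curve fitting.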

The nature of assay [10]: APR_HepG2_CellLoss_24hr: Apredica 24-hour HepG2 Assay for Cell Loss (AID 2282908).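 For AC50: fit in both directions so a hit may be cell loss or gain.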 Particulars: high-content imaging. Summed up:
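Nuclear count serves as the viability measure: treated cells are fixed, permeabilized and labelled with Hoechst 33342, and six images per well are analysed to identify valid nuclei. Doses span 0.39–200 uM, and activity in either direction is scored against DMSO.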

Assay [11] in a line: APR_HepG2_MicrotubuleCSK_24hr: Apredica 24-hour HepG2 Assay for Microtubule CSK Stabilty (AID 2282909). Particulars: HepG2 microtubule cytoskeleton imaging, actives raise or lower the signal. Summed up: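 Compounds were applied to HepG2 cells for 24 hours across 0.39–200 uM in duplicate, with final DMSO at 0.5% v/v. Fixed, permeabilized cells were labeled for alpha-tubulin and nuclei, and tubulin fluorescence was quantified by imaging, fitted bidirectionally against DMSO.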

Assay [12] can be described thus: APR_HepG2_MitoticArrest_24hr: Apredica 24-hour HepG2 Assay for Mitotic Arrest (AID 2282910). Conditions: high-content imaging, actives raise or lower the signal. The method in brief: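 High-content imaging of fixed HepG2 cells labeled with Hoechst 33342 and anti-phospho-histone H3, after 24 h treatment. Ten concentrations 0.39 to 200 uM in duplicate, final DMSO 0.5%; changes fitted both directions relative to DMSO.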

A short description of assay [13]: APR_HepG2_MitoMembPot_24hr: Apredica 24-hour HepG2 Assay for Mitochondrial Membrane Potential (AID 2282911). Conditions: imaging, actives raise or lower the signal. The method in brief:
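HepG2 cells exposed 24 h to 0.39–200 uM compounds in duplicate, 0.5% v/v DMSO final. MitoTracker Red CMXRos 250 nM loaded 30 min before formaldehyde fixation; high-content imaging at 20x, bidirectional fit versus DMSO.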

Assay [14] in a line: APR_HepG2_MitoMass_24hr: Apredica 24-hour HepG2 Assay for Mitochondrial Mass (AID 2282912). Conditions: high-content imaging, actives raise or lower the signal. The method in brief:
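After 24 hr of treatment at 0.39 to 200 uM, HepG2 cells take up 250 nM MitoTracker Red CMXRos for 30 min and are then fixed with 3.7% formaldehyde. Per-well images are quantified, and any change in either direction is scored against solvent.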

Assay [15] is described as follows: APR_HepG2_p53Act_24hr: Apredica 24-hour HepG2 Assay for p53 Activation (AID 2282913).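 Note: p53 protein immunofluorescence averaged per cell in HepG2 with Hoechst nuclei.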 Conditions: high-content imaging, actives raise or lower the signal. Summed up:
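HepG2 cells exposed 24 h to compounds at 0.39–200 uM in duplicate, 0.5% v/v DMSO final; fixed, permeabilized, stained with anti-p53 antibody and Hoechst 33342; fluorescence imaging; bidirectional curve fit versus DMSO.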

Assay [16] can be described thus: APR_HepG2_CellCycleArrest_72hr: Apredica 72-hour HepG2 Assay for Cell Cycle Arrest (AID 2282914). Particulars: high-content imaging, actives raise or lower the signal. The method in brief: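 HepG2 cells exposed 72 h in duplicate to 0.39–200 uM compound, 0.5% DMSO final. Formaldehyde-fixed, Hoechst 33342-stained nuclei imaged at 20x, six fields per well; DNA content per valid cell quantified by cell-cycle image analysis, bidirectional fit versus DMSO.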

The nature of assay [17]: APR_HepG2_MitoMembPot_1hr: Apredica 1-hour HepG2 Assay for Mitochondrial Membrane Potential (AID 2282675). Conditions: imaging, actives raise or lower the signal. Summed up:
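Mitochondrial membrane potential read as MitoTracker Red CMXRos intensity by automated imaging of fixed HepG2 cells. Dye at 250 nM for 30 min pre-fixation; compounds 0.39 to 200 uM for 1 hour, duplicate wells, 0.5% DMSO.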

Assay [18] can be described thus: APR_HepG2_NuclearSize_1hr: Apredica 1-hour HepG2 Assay for Nuclear Size (AID 2282670). Conditions: high-content imaging, actives raise or lower the signal. The method in brief: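 Nuclear size measured by high-content imaging of Hoechst 33342 nuclear stain after formaldehyde fixation; human HepG2 line exposed 1 hr to compounds at 0.39–200 uM in 0.5% DMSO, with bidirectional curve fitting relative to DMSO.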

Assay [19] in a line: APR_HepG2_MitoticArrest_1hr: Apredica 1-hour HepG2 Assay for Mitotic Arrest (AID 2282672). Conditions: high-content imaging, actives raise or lower the signal. The method in brief: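 Ten-point concentration series (0.39 to 200 uM, duplicates, 0.5% v/v DMSO) applied to human HepG2 liver cells for 1 hr. High-content imaging of phospho-histone H3 and Hoechst-stained nuclei after fixation and permeabilization; DMSO-normalised bidirectional fit.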

Results filed as inconclusive are left out. Activity calls are given as the source filed them. Rule for the calls, unless noted: active = hit-call score of the fitted dose curve at least 0.9, where 1 is the maximum; inactive = score below 0.9.

With `COc1cc(Cl)c(OC)cc1Cl`, the outcome in assay [1], in [2], in assay [3], in assay [4], in assay [5] and in assay [6] was inactive. For the same molecule, the call in assay [7], in assay [8], in assay [9], in [10], in [11] and in assay [12] was inactive. Moreover, the molecule was called inactive in assay [13], in assay [14], in assay [15] and in assay [16].

On to `CC(C)C1(C)N=C(c2ncccc2C(=O)O)NC1=O` (centres undefined), for which the result in [1], in assay [2], in [3], in assay [4], in assay [5] and in assay [6] was inactive. Further, the molecule was called inactive in [7], in assay [8], in assay [9], in [10], in assay [11] and in [12]. For the same molecule, the call in [13], in assay [14] and in assay [15] was inactive.

As usually defined, the AC50 is the midpoint of the concentration-response curve, whichever way the signal moves. With `COC(=O)NC(=S)Nc1ccccc1NC(=S)NC(=O)OC`, the result in assay [1], in [2], in assay [3], in [4], in assay [5] and in assay [6] was inactive. The outcome in assay [17], in assay [7], in assay [8], in assay [9], in assay [10] and in assay [12] was inactive. The molecule was called inactive in assay [14] and in [15]. In addition, the concentration at half-maximal activity (AC50) is 28.6 µM (active) in assay [11] and 26 µM (active) in assay [13].

Regarding `O=P(O)(O)CCCl`, the concentration at half-maximal activity (AC50) in assay [1] was 71.3 nM (active). The molecule was called inactive in [2], in assay [3], in [18], in [4], in [5] and in assay [6]. In addition, the molecule was called inactive in assay [17], in assay [7], in assay [8], in assay [9], in assay [10] and in [11]. Besides, the outcome in assay [12], in assay [13], in [14] and in assay [15] was inactive.

For the molecule `Nc1c(Cl)c(F)nc(OCC(=O)O)c1Cl`, the result in [1], in [2], in assay [3], in assay [18], in assay [4] and in [5] was inactive. The molecule was called inactive in assay [6], in assay [17], in assay [7], in [8], in assay [9] and in assay [10]. Moreover, the call in [11], in assay [12], in assay [13], in [14], in assay [15] and in assay [16] was inactive.

Consider `CC1(C)C(C(=O)OC(C#N)c2cccc(Oc3ccccc3)c2)C1(C)C` (centres undefined), for which the outcome in [1], in assay [2], in [3], in assay [4], in assay [19] and in [5] was inactive. The molecule was classed as inactive in assay [6], in [17], in [7], in assay [8], in assay [9] and in assay [10]. Further, the molecule was called inactive in assay [11], in [12], in assay [13], in assay [14] and in [15].

As for `O=C1C2CC=CCC2C(=O)N1SC(Cl)(Cl)Cl` (centres undefined), the molecule was called inactive in assay [1], in [2], in assay [3], in assay [4], in [6] and in assay [13]. In addition, the outcome in assay [14] was inactive. For the same molecule, the AC50 in assay [5] was 81.7 µM (active); in assay [7], 33.4 µM (active); in assay [8], 87.6 µM (active); in assay [9], 59.3 µM (active); in assay [10], 54.6 µM (active); in [11], 24.1 µM (active). The AC50 was 30.1 µM (active) in [12] and 28.5 µM (active) in [15].

With `Cc1cnc(C2=NC(C)(C(C)C)C(=O)N2)c(C(=O)O)c1` (centres undefined), the molecule was called inactive in assay [1], in assay [2], in [3], in [18], in assay [4] and in assay [5]. The result in assay [6], in assay [7], in [8], in assay [9], in assay [10] and in assay [11] was inactive. Besides, the molecule was classed as inactive in [12], in [13], in assay [14], in [15] and in [16].

As to `CC(C)NC(=O)N1CC(=O)N(c2cc(Cl)cc(Cl)c2)C1=O`, the molecule was classed as inactive in [1], in assay [2], in [3], in [18], in assay [4] and in [5]. For the same molecule, the molecule was classed as inactive in [6], in [17], in assay [7], in assay [8], in [9] and in assay [10]. In addition, the molecule was called inactive in assay [11], in assay [12], in assay [13], in assay [14], in assay [15] and in assay [16].

As for `CCCCOCN(C(=O)CCl)c1c(CC)cccc1CC`, the molecule was called inactive in assay [1], in assay [2], in assay [3], in assay [4], in assay [5] and in assay [6]. The molecule was called inactive in assay [7], in [9], in assay [12], in assay [13], in assay [14] and in assay [15]. For the same molecule, the AC50 was 47.5 µM (active) in [8], 35.3 µM (active) in assay [10] and 31.2 µM (active) in assay [11].
